Source: PubChem (Sanford-Burnham Center for Chemical Genomics)
Hits are enriched below; roughly 28% of the tested compounds scored in any of these assays.
CYP2C9 activ – CYP2C9 (human) activation | P11712 | 96,000 tested, 1.4% active | activation factor at 5 µM | AID 1024 | recombinant CYP2C9, luciferin-H conversion, luminescence; hits give high values; factor 1 = untreated enzyme, 0 = blocked;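 active = activation factor of 2 or more for CYP2C9 at a 5 µM dose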;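 note: 0 = sulfaphenazole-blocked wells and 1 = vehicle-only wells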
Target sequence (P11712 whole entry, looked up): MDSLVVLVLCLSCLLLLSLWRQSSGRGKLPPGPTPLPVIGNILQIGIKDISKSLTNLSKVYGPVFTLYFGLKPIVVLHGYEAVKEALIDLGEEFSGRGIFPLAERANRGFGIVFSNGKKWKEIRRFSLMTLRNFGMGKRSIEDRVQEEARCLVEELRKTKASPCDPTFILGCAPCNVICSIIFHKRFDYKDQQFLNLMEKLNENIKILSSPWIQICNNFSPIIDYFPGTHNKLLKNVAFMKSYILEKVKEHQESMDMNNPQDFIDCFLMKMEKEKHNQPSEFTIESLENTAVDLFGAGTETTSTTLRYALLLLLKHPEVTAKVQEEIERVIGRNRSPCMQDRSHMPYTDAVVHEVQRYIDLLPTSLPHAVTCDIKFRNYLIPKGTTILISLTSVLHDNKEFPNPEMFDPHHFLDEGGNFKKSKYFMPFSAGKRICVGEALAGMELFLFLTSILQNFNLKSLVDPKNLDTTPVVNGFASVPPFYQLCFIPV
CD11b adhes inh – inhibitors of human CD11b/CD18 binding to fibrinogen; P05107+P11215; inhibition, % at 10 µM; K562 CD11b/CD18 adhesion to fibrinogen, ATPlite luminescence; Mn2+ added to activate the integrin; 93,000 tested, 0.54% active;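 active = primary inhibition of 50% or more at 10 µM, then 40% or more on retest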
CYP2C19 activ – activators of human cytochrome P450 2C19; P33261; recombinant CYP2C19, luciferin-H EGE luminescence; hits give high values; 0 = fully inhibited enzyme, 1 = untreated enzyme; activation factor at 5 µM; 96,000 tested, under 10 active;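 active = activation factor of at least 2 at 5 µM in the primary screen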;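 note: 0 = wells with 2.5 mM tranylcypromine and 1 = vehicle-only wells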
CYP2C9 inhib – blocks human cytochrome P450 2C9. P11712. CYP2C9 Supersomes, luciferin-H conversion, luminescence. inhibition, % at 5 µM. 96,000 tested, 20% active. AID 777;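 active = blocking of liver enzyme CYP2C9 beyond about 50% at 5 µM, limit read from the data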
CYP2C19 inh – blocks human cytochrome P450 2C19; 96,000 tested, 21% active; P33261; AID 778; inhibition, % at 5 µM; CYP2C19 Supersomes, luciferin-H EGE luminescence, 30 min;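 active = CYP2C19 inhibition above a set limit at 5 µM in the primary screen, cut at about 50% in these data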;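 note: plate controls were negative control wells for no effect and 2.5 mM tranylcypromine positive control for full effect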
Mac1 fbg enh – enhancers of human CD11b/CD18 binding to fibrinogen. K562 CD11b/CD18 adhesion to fibrinogen, ATPlite luminescence. activation, % at 10 µM. P05107+P11215. AID 1499. 93,000 tested, 0.07% active;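 active = 10 µM primary screen giving 50% or more activity, confirmed by 40% or more on retest at that dose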
Starred values were filed as active, the others as inactive.

For COc1ccccc1NC(=O)c1ccc(-c2ccc(Br)cc2)o1 the results were CYP2C9 activ 1.8, CD11b adhes inh 7, CYP2C19 activ 0.9, CYP2C9 inhib -78, CYP2C19 inh 6 and Mac1 fbg enh 8.
CC1=C(C(=O)OC(C)C)C(C)C(C(=O)OC(C)C)=C(C)N1 was read as CYP2C9 activ 0.1, CD11b adhes inh 9, CYP2C19 activ 0, CYP2C9 inhib 92*, CYP2C19 inh 100* and Mac1 fbg enh 4.
COCCCn1c(-c2ccc(Cl)cc2)n[nH]c1=S was read as CYP2C9 activ 0.7, CD11b adhes inh -4, CYP2C19 activ 0.2, CYP2C9 inhib 35, CYP2C19 inh 77* and Mac1 fbg enh -2.
Screening CCCCS(=O)(=O)NC1=NCN(Cc2ccco2)CN1 returned CYP2C9 activ 0.9, CYP2C19 activ 1, CYP2C9 inhib 10 and CYP2C19 inh 3.
For CCCn1c(=O)n(C)c(=O)c2c(SCC(=O)NCc3ccco3)nc(C3CC3)nc21 the results were CYP2C9 activ 0.4, CD11b adhes inh -24, CYP2C19 activ 0.9, CYP2C9 inhib 59*, CYP2C19 inh 12 and Mac1 fbg enh 6.
Screening COC(=O)[C@@H](NC(=O)NCc1ccccc1Cl)C(C)C returned CYP2C9 activ 1, CYP2C19 activ 0.6, CYP2C9 inhib 2 and CYP2C19 inh 45.
COc1ccc(-c2csc(NC(C)=O)n2)cc1OC was read as CYP2C9 activ 0.4, CD11b adhes inh 10, CYP2C19 activ 0.3, CYP2C9 inhib 65*, CYP2C19 inh 68* and Mac1 fbg enh -1.
CC(=O)c1cccc(NC(=O)CN2C(=O)COc3ccc(Cl)cc32)c1 was read as CYP2C9 activ 0.4, CD11b adhes inh -23, CYP2C19 activ 0.6, CYP2C9 inhib 62*, CYP2C19 inh 38 and Mac1 fbg enh -1.
For CCC(C)c1ccc(NC(=O)COC(=O)C2=COCCO2)cc1 (stereo not drawn) the results were CYP2C9 activ 0.9, CD11b adhes inh 10, CYP2C19 activ 1.1, CYP2C9 inhib 14, CYP2C19 inh -6 and Mac1 fbg enh -1.
CCc1ccccc1N1CC(C(=O)O)CC1=O (stereo not drawn) was read as CYP2C9 activ 1.2, CD11b adhes inh -12, CYP2C19 activ 1.1, CYP2C9 inhib -18, CYP2C19 inh -13 and Mac1 fbg enh -2.
Cc1ccccc1-n1c(SC/C(O)=C(\C#N)c2nc3ccccc3[nH]2)nnc1-c1ccncc1 was read as CYP2C9 activ 0, CD11b adhes inh 10, CYP2C19 activ 0.1, CYP2C9 inhib 95*, CYP2C19 inh 86* and Mac1 fbg enh 3.
Screening O=C(CCn1c(=O)[nH]c2ccsc2c1=O)N1CCc2ccccc2C1 returned CYP2C9 activ 0.9, CD11b adhes inh 16, CYP2C19 activ 0.8, CYP2C9 inhib 6, CYP2C19 inh 19 and Mac1 fbg enh 0.
For CC1(C)CC(=O)C(C=Nc2ccc3[nH]ncc3c2)=C(O)C1 the results were CYP2C9 activ 0.5, CD11b adhes inh -23, CYP2C19 activ 0, CYP2C9 inhib 49, CYP2C19 inh 100* and Mac1 fbg enh -1.
For O=C(COc1cccc2ccccc12)NNC(=O)c1cccs1 the results were CYP2C9 activ 2.9*, CD11b adhes inh 2, CYP2C19 activ 0.7, CYP2C9 inhib -194, CYP2C19 inh 34 and Mac1 fbg enh 4.
COc1ccc2c(c1)C(C1C(=O)CCCC1=O)c1ccccc1O2 (stereo not drawn) was read as CYP2C9 activ 0.4, CYP2C19 activ 1, CYP2C9 inhib 64* and CYP2C19 inh 3.
`FC(F)(F)c1nnc2ccc(N3CCOCC3)nn12` gave CYP2C9 activ 1.2, CD11b adhes inh -7, CYP2C19 activ 1.2, CYP2C9 inhib -18, CYP2C19 inh -20 and Mac1 fbg enh -2.
O=C(Cc1cccs1)NCc1ccccc1F was read as CYP2C9 activ 0.9, CD11b adhes inh -13, CYP2C19 activ 0.3, CYP2C9 inhib 10, CYP2C19 inh 71* and Mac1 fbg enh -2.
CCc1c(C(=O)Nc2cc(C)ccc2OC)[nH]c(C)c1C(C)=O was read as CYP2C9 activ 0.7, CD11b adhes inh 2, CYP2C19 activ 0.4, CYP2C9 inhib 35, CYP2C19 inh 55* and Mac1 fbg enh 4.
Screening CCOC(=O)N1CCN(C(=O)c2cn(-c3ccc(C)c(C)c3)c(=O)c3ccccc23)CC1 returned CYP2C9 activ 0.4, CD11b adhes inh -13, CYP2C19 activ 0.8, CYP2C9 inhib 64*, CYP2C19 inh 24 and Mac1 fbg enh -2.
Screening COc1ccccc1N1C(=O)C2C3C=CC(C3)C2C1=O (stereo not drawn) returned CYP2C9 activ 0.9, CD11b adhes inh 17, CYP2C19 activ 0.7, CYP2C9 inhib 9, CYP2C19 inh 27 and Mac1 fbg enh -2.
Screening CCOCCCNc1nc2c(c(=O)n(C)c(=O)n2C)n1CCCc1ccccc1 returned CYP2C9 activ 0.2, CD11b adhes inh -2, CYP2C19 activ 0.3, CYP2C9 inhib 82*, CYP2C19 inh 68* and Mac1 fbg enh 1.
CC(=O)OC(C(=O)NC1CCCCC1)c1ccc(C#N)cc1 (stereo not drawn) was read as CYP2C9 activ 0.8, CD11b adhes inh -12, CYP2C19 activ 0.9, CYP2C9 inhib 17, CYP2C19 inh 15 and Mac1 fbg enh -2.
Screening O=C(CCC1CCCCC1)Nc1c2c(nn1-c1ccc(F)cc1)CS(=O)C2 (stereo not drawn) returned CYP2C9 activ 0.8, CD11b adhes inh -26, CYP2C19 activ 0, CYP2C9 inhib 22, CYP2C19 inh 98* and Mac1 fbg enh -2.
For Nc1c(-c2ccccc2)cnn1-c1ccc(C(=O)O)cc1 the results were CYP2C9 activ 1, CD11b adhes inh -32, CYP2C19 activ 1, CYP2C9 inhib -1, CYP2C19 inh -2 and Mac1 fbg enh 1.
Screening CCOC(=O)C(Cc1ccccc1)C(=O)Nc1ccc(NC(=O)C(Cc2ccccc2)C(=O)OCC)cc1 (stereo not drawn) returned CD11b adhes inh 16 and Mac1 fbg enh 55.
For CCCCC1(C(=O)OCC)CC(CN2CCOCC2)OC1=O (stereo not drawn) the results were CYP2C9 activ 0.9, CD11b adhes inh -21, CYP2C19 activ 0.8, CYP2C9 inhib 8, CYP2C19 inh 24 and Mac1 fbg enh -2.
Screening O=C(OCCCC(=O)N1CCOCC1)c1ccccc1 returned CYP2C9 activ 1.1, CD11b adhes inh -16, CYP2C19 activ 0.5, CYP2C9 inhib -7, CYP2C19 inh 48 and Mac1 fbg enh 1.
`CCn1c(-c2ccccc2)c[nH]c1=S` gave CYP2C9 activ 0.7, CD11b adhes inh 0, CYP2C19 activ 0.4, CYP2C9 inhib 31, CYP2C19 inh 58* and Mac1 fbg enh -3.
Screening CCC(C)[C@H](NC(=O)NC1CCCc2ccccc21)C(=O)O (stereo partly drawn) returned CYP2C9 activ 0.7, CD11b adhes inh -14, CYP2C19 activ 0.9, CYP2C9 inhib 28, CYP2C19 inh 6 and Mac1 fbg enh 2.
